# Measurements taken from PubChem BioAssay (EPA / NIEHS).
# Inconclusive results are not listed. Active and inactive are the calls of the source. How the source made its calls, unless noted: active means hit-call score of the fitted dose curve at least 0.9, where 1 is the maximum; inactive means score below 0.9.
# Tested on: not listed separately
# Assay: ATG_VDRE_CIS: Attagene CIS-FACTORIAL HepG2 Assay for human Vitamin D Receptor Element (VDRE) (AID 2282968)
# Details: HepG2 VDRE cis-reporter transcription, actives raise or lower the signal
# Outline: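 RT-PCR/CE readout of reporter mRNA; HepG2, transient transfection, 24 h dosing; DMSO baseline; bidirectional analysis.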
Structure (SMILES),outcome,AC50
C=CC(=O)OCCC(F)(F)C(F)(F)C(F)(F)C(F)(F)F,inactive,–
CO[Si](C)(CCC(F)(F)C(F)(F)C(F)(F)C(F)(F)C(F)(F)C(F)(F)F)OC,inactive,–
CCN=c1cc2oc3cc(NCC)c(C)cc3c(-c3ccccc3C(=O)OCC)c-2cc1C,inactive,–
CC(=O)c1ccccc1N,inactive,–
CC(C)C(=O)OCc1ccccc1,inactive,–
OCC1CCCO1 (centres undefined),inactive,–
CN(C)C(C)(C)CO,inactive,–
NC(=O)C(F)(F)C(F)(F)C(F)(F)F,inactive,–
F[Si-2](F)(F)(F)(F)F,inactive,–
c1ccc(C[P+](c2ccccc2)(c2ccccc2)c2ccccc2)cc1,inactive,–
CCOCOCC,inactive,–
C=CCOC(=O)CC(C)C,inactive,–
O=S(=O)(O)CCC(F)(F)C(F)(F)C(F)(F)C(F)(F)F,inactive,–
CC(=O)C=O,inactive,–
Cc1cccc(C)n1,inactive,–
COCCOCCC[Si](C)(O[Si](C)(C)C)O[Si](C)(C)C,–,2560 nM (active)
CCOC(=O)C1CC(=O)C(=C(O)C2CC2)C(=O)C1 (centres undefined),inactive,–
NC(O)(C(F)(F)F)C(F)(F)F,inactive,–

# Target: Nuclear receptor subfamily 1 group I member 3 (Homo sapiens) (UniProt Q14994)
# Sequence (Q14994 whole entry, looked up): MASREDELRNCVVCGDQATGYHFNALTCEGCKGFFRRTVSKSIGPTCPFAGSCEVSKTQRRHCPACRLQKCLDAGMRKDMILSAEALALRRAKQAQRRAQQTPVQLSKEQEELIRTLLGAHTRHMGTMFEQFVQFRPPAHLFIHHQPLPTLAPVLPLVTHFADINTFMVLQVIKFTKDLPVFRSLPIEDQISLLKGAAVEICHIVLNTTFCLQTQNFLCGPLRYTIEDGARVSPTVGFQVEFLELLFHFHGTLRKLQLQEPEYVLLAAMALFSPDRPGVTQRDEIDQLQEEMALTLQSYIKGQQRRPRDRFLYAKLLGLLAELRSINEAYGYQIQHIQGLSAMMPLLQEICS
# Assay: ATG_CAR_TRANS: Attagene TRANS-FACTORIAL HepG2 Assay for human Constitutive Androstane Receptor (CAR) (AID 2282969; active means hit-call score of the fitted dose curve at least 0.9, where 1 is the maximum;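 further: activators raise reporter mRNA above DMSO so AC50 marks induction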)
# Details: HepG2 Attagene TRANS-FACTORIAL CAR reporter
# Outline: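 HepG2 cells transiently transfected with multiplexed GAL4-UAS reporter units expressing chimeric NR-Gal4 proteins; compound exposure 24 h. Reporter mRNA measured by RT-PCR, 6-FAM labelling, HpaI digestion and capillary electrophoresis; gain-of-signal fitted against DMSO baseline.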
row,Structure (SMILES),outcome
1,O=C(c1ccccc1)c1ccc(O)cc1O,inactive
2,CC(=O)CCC(C)C,inactive
3,CC(C)OC(=O)COc1ccc(Cl)cc1Cl,inactive
4,O=C1c2c(O)ccc(Nc3ccc(CCO)cc3)c2C(=O)c2c([N+](=O)[O-])ccc(O)c21,inactive

# Target: Estrogen receptor (Homo sapiens) (UniProt P03372)
# Sequence (P03372 whole entry, looked up): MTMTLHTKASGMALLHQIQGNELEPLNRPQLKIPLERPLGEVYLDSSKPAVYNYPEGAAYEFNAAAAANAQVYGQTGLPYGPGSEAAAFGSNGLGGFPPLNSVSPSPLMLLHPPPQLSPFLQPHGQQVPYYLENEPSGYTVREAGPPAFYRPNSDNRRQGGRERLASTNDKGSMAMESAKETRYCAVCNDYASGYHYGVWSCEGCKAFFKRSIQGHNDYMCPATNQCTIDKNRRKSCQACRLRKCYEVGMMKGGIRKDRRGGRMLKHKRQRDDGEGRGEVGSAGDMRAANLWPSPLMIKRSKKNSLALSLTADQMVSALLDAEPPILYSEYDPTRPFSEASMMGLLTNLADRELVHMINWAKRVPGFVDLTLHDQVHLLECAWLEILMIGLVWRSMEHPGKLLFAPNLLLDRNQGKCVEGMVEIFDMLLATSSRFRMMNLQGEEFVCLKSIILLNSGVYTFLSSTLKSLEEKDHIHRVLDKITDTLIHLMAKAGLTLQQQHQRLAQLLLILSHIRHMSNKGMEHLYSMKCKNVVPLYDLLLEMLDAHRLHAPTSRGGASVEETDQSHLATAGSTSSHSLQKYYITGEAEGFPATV
# Assay: ATG_ERa_TRANS: Attagene TRANS-FACTORIAL HepG2 Assay for human Estrogen Receptor alpha (ERa) (AID 2282970; active means hit-call score of the fitted dose curve at least 0.9, where 1 is the maximum)
# Details: HepG2 Attagene TRANS ERa GAL4 reporter, mRNA
# Outline: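 Human liver HepG2, transient transfection of multiple GAL4-UAS reporter units; TRANS format (exogenous NR-Gal4 chimera). 24 h dosing. Readout: reporter mRNA, RT-PCR, 6-FAM primer extension, HpaI digest, capillary electrophoresis. Positive direction vs DMSO.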
Structure (SMILES),AC50,outcome
O=C(c1ccccc1)c1ccc(O)cc1O,1330 nM (active),–
CCOCN(C(=O)CS(=O)(=O)O)c1c(C)cccc1CC,–,inactive
OCC(F)(F)C(F)(F)C(F)(F)C(F)(F)C(F)(F)C(F)(F)CO,53.8 nM (active),–
CC(=O)CCC(C)C,–,inactive
COCCC(=O)OC,–,inactive
CC(C)OC(=O)COc1ccc(Cl)cc1Cl,–,inactive
CCCCCCCCCCCCCC[P+](CCCC)(CCCC)CCCC,–,inactive
CO[Si](C)(CCC(F)(F)C(F)(F)C(F)(F)C(F)(F)C(F)(F)C(F)(F)F)OC,–,inactive
O=C1c2c(O)ccc(Nc3ccc(CCO)cc3)c2C(=O)c2c([N+](=O)[O-])ccc(O)c21,–,inactive
CN(C)C(C)(C)CO,–,inactive
CCOCOCC,–,inactive
C=CCOC(=O)CC(C)C,–,inactive
